Experimental data as given in PubChem BioAssay (NCI).
The panel holds about 79,000 compounds, 15% with a hit somewhere; the sample as a whole holds those more often. Active and inactive are the calls of the source. Cut-off read from the data, not from the text of the source: active = growth inhibition above about 70%; inactive = the rest.

Assays:
[1] = NCI Yeast Anticancer Drug Screen. Data for the wt1 strain (AID 149);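 note: 0% = growth of vehicle-treated wt1 cultures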; details: S. cerevisiae wt1 strain (SPY 50644) growth inhibition, stronger effect = higher value
How it was run: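 The wt1 strain was treated with compounds, and growth was compared with vehicle-treated cultures to give inhibition.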

[2] = NCI Yeast Anticancer Drug Screen. Data for the rad50EPP+ strain (AID 151);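 note: 0% = growth of vehicle-treated control cultures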; details: S. cerevisiae rad50 mutant strain, stronger effect = higher value
How it was run: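 Read-out is yeast growth inhibition relative to vehicle; cells used were the rad50EPP+ strain.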

[3] = NCI Yeast Anticancer Drug Screen. Data for the rad50 strain (AID 155);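 note: 0% = growth of vehicle-only cultures of the same strain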; details: S. cerevisiae rad50 strain growth inhibition, stronger effect = higher value
How it was run: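 Cells are treated with compound, grown, and their growth is then scored against vehicle-only cultures of the same repair-deficient yeast strain.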

[4] = NCI Yeast Anticancer Drug Screen. Data for the mec2-1 strain (AID 157); details: S. cerevisiae mec2-1 strain, stronger effect = higher value
How it was run: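 Using mec2-1 yeast: add compound, measure growth, express inhibition versus vehicle-treated cultures.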

[5] = NCI Yeast Anticancer Drug Screen. Data for the rad14 strain (AID 159);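 note: 0% = growth of vehicle-treated control cultures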; details: S. cerevisiae rad14 strain growth inhibition, stronger effect = higher value
How it was run: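 Readout: yeast growth inhibition, referenced to vehicle-only cultures. Strain bears a defined alteration in DNA damage repair.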

[6] = NCI Yeast Anticancer Drug Screen. Data for the sgs1 mgt1 strain (AID 161);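 note: 0% = growth of cultures given vehicle only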; details: S. cerevisiae sgs1 mgt1 strain, stronger effect = higher value
How it was run: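 This yeast growth screen uses a strain with defined DNA-repair lesions; compound-treated growth is compared with vehicle-treated growth.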

[7] = NCI Yeast Anticancer Drug Screen. Data for the CLN2oe strain (AID 163);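 note: 0% = growth of vehicle-only control cultures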; details: S. cerevisiae CLN2oe strain, stronger effect = higher value
How it was run: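 Whole-cell yeast growth assay. A strain engineered for altered cell-cycle control received compound, and inhibition relative to vehicle-treated cultures was recorded.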

[8] = NCI Yeast Anticancer Drug Screen. Data for the cln2 rad14 strain (AID 165);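 note: 0% = growth equal to vehicle treated cultures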; details: S. cerevisiae cln2 rad14 strain, stronger effect = higher value
How it was run: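 Yeast strain cln2 rad14, bearing defects in cell cycle control and DNA repair, serves as the test system; values reflect growth inhibition compared with vehicle.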

[9] = NCI Yeast Anticancer Drug Screen. Data for the bub3 strain (AID 167); details: S. cerevisiae bub3 mutant strain, stronger effect = higher value
How it was run: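 Part of a panel of yeast mutants defective in DNA damage repair or cell cycle regulation. Each strain is grown with compound, and inhibition is calculated relative to solvent-treated cultures.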

[10] = NCI Yeast Anticancer Drug Screen. Data for the wt2 strain (AID 169);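 note: 0% = growth of vehicle-treated yeast cultures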; details: S. cerevisiae wt2 strain growth inhibition, stronger effect = higher value
How it was run: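 Treated yeast vs. vehicle-treated yeast: growth inhibition determined.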

[11] = NCI Yeast Anticancer Drug Screen. Data for the mlh1 strain (AID 171);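 note: 0% = growth of vehicle-treated control cultures of the same strain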; details: S. cerevisiae mlh1 strain growth inhibition, stronger effect = higher value
How it was run: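 A yeast strain with a defined genetic lesion serves as the test organism. Cultures receive compound or vehicle, and growth is measured.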

[12] = NCI Yeast Anticancer Drug Screen. Data for the sgs1 strain (AID 173);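 note: 0% = growth of vehicle-only control cultures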; details: S. cerevisiae sgs1 mutant, stronger effect = higher value
How it was run: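 A genetically defined yeast mutant is incubated with the test compound, and its growth is compared to that of the same strain given vehicle.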

[13] = NCI Yeast Anticancer Drug Screen. Data for the mlh1 rad18 strain (AID 175); details: S. cerevisiae mlh1 rad18 strain growth inhibition, stronger effect = higher value
How it was run: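 Steps: expose repair-defective yeast to compound; measure growth; express inhibition against vehicle-treated controls.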

[14] = NCI Yeast Anticancer Drug Screen. Data for the rad18 strain (AID 177); details: S. cerevisiae rad18 mutant growth inhibition, stronger effect = higher value
How it was run: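 Measured value is growth inhibition of a yeast strain bearing a DNA repair alteration, referenced to vehicle-treated cells.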

[15] = NCI Yeast Anticancer Drug Screen. Data for the rad52 strain (AID 147);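 note: 0% = growth of vehicle-treated control cultures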; details: S. cerevisiae rad52 mutant growth inhibition, stronger effect = higher value
How it was run: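 Here a repair-compromised yeast strain receives each compound; its growth is then quantified and normalised to vehicle-only controls.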

[16] = NCI Yeast Anticancer Drug Screen. Data for the mgt1 strain (AID 153); details: S. cerevisiae mgt1 mutant growth inhibition, stronger effect = higher value
How it was run: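 Measured: inhibition of mgt1 yeast growth by compound, normalized to vehicle-treated cultures.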

[17] = at 5.0 µM (retest, dose inferred, filed as 0.5)
[18] = at 50.0 µM (retest, dose inferred, filed as 5.0)

Measured: growth inhibition

CC(=O)Oc1ccc(N2C(=O)C3c4[nH]c5ccccc5c4C4CCC(C(C)(C)C)CC4C3C2=O)cc1 (stereo not drawn)
active: [1]; at 11.0 µM 98% | [1]; at 33.0 µM 95% | [1]; at 100.0 µM 95% | [3]; at 3.7 µM 91% | [3]; [17] 98% | [3]; at 11.0 µM 96% | [3]; at 33.0 µM 95% | [3]; [18] 98% | [3]; at 50.0 µM 98.5% | [3]; at 100.0 µM 92% | [4]; at 3.7 µM 71% | [4]; [17] 99% | [4]; at 11.0 µM 98% | [4]; at 33.0 µM 98% | [4]; [18] 98% | [4]; at 50.0 µM 98.5% | [4]; at 100.0 µM 95% | [5]; at 11.0 µM 97% | [5]; at 33.0 µM 97% | [5]; at 100.0 µM 95% | [6]; [17] 98% | [6]; [18] 98% | [6]; at 50.0 µM 98.5% | [7]; at 3.7 µM 92% | [7]; at 11.0 µM 98% | [7]; at 33.0 µM 97% | [7]; at 100.0 µM 97% | [8]; [17] 83% | [8]; [18] 98% | [8]; at 50.0 µM 98.6% | [9]; [17] 98% | [9]; at 11.0 µM 97% | [9]; at 33.0 µM 96% | [9]; [18] 98% | [9]; at 50.0 µM 98.5% | [9]; at 100.0 µM 94% | [10]; at 11.0 µM 98% | [10]; at 33.0 µM 98% | [10]; at 100.0 µM 96% | [11]; at 11.0 µM 98% | [11]; at 33.0 µM 97% | [11]; at 100.0 µM 94% | [12]; at 11.0 µM 97% | [12]; at 33.0 µM 97% | [12]; at 100.0 µM 94% | [13]; [17] 98% | [13]; [18] 98% | [13]; at 50.0 µM 98% | [14]; at 3.7 µM 82% | [14]; at 11.0 µM 96% | [14]; at 33.0 µM 95% | [14]; at 100.0 µM 93%
inactive: [1]; at 1.2 µM 15% | [1]; at 3.7 µM 64% | [2]; at 1.2 µM -23% | [2]; at 3.7 µM -26% | [2]; at 11.0 µM -26% | [2]; at 33.0 µM -6% | [2]; at 100.0 µM 6% | [3]; at 1.2 µM -14% | [4]; at 1.2 µM -4% | [5]; at 1.2 µM -15% | [5]; at 3.7 µM 18% | [7]; at 1.2 µM 16% | [9]; at 1.2 µM -28% | [9]; at 3.7 µM 64% | [10]; at 1.2 µM -4% | [10]; at 3.7 µM 25% | [11]; at 1.2 µM -15% | [11]; at 3.7 µM 36% | [12]; at 1.2 µM -7% | [12]; at 3.7 µM 52% | [14]; at 1.2 µM 13%

O=C(/C=C/c1cccc2ccccc12)c1ccc(Cl)cc1
inactive: [15]; at 1.2 µM 7% | [15]; at 3.7 µM 7% | [15]; at 11.0 µM 7% | [15]; at 33.0 µM -4% | [15]; at 100.0 µM -13% | [2]; at 1.2 µM -3% | [2]; at 3.7 µM 4% | [2]; at 11.0 µM 9% | [2]; at 33.0 µM 0% | [2]; at 100.0 µM -12% | [16]; at 1.2 µM 13% | [16]; at 3.7 µM 11% | [16]; at 11.0 µM 7% | [16]; at 33.0 µM 8% | [16]; at 100.0 µM -5% | [3]; at 1.2 µM 24% | [3]; at 3.7 µM 27% | [3]; [17] 37% | [3]; at 11.0 µM 24% | [3]; at 33.0 µM 13% | [3]; at 100.0 µM 13% | [4]; at 1.2 µM 11% | [4]; at 3.7 µM 14% | [4]; [17] 67% | [4]; at 11.0 µM -2% | [4]; at 33.0 µM -6% | [4]; at 100.0 µM -12% | [5]; at 1.2 µM -28% | [5]; at 3.7 µM -23% | [5]; at 11.0 µM -30% | [5]; at 33.0 µM -38% | [5]; at 100.0 µM -35% | [6]; [17] -3% | [6]; [18] 42% | [7]; at 1.2 µM 5% | [7]; at 3.7 µM 4% | [7]; at 11.0 µM -27% | [7]; at 33.0 µM -35% | [7]; at 100.0 µM -43% | [8]; [17] 28% | [8]; [18] -7% | [9]; at 1.2 µM 6% | [9]; at 3.7 µM 11% | [9]; [17] 2% | [9]; at 11.0 µM 9% | [9]; at 33.0 µM 7% | [9]; [18] 17% | [9]; at 100.0 µM -6% | [10]; at 1.2 µM -25% | [10]; at 3.7 µM -19% | [10]; at 11.0 µM -28% | [10]; at 33.0 µM -33% | [10]; at 100.0 µM -33% | [11]; at 1.2 µM -33% | [11]; at 3.7 µM -24% | [11]; at 11.0 µM -34% | [11]; at 33.0 µM -46% | [11]; at 100.0 µM -49% | [12]; at 1.2 µM -21% | [12]; at 3.7 µM -22% | [12]; at 11.0 µM -27% | [12]; at 33.0 µM -34% | [12]; at 100.0 µM -48% | [13]; [17] 35% | [14]; at 1.2 µM 3% | [14]; at 3.7 µM 9% | [14]; at 11.0 µM 5% | [14]; at 33.0 µM 13% | [14]; at 100.0 µM 14%
active: [3]; [18] 98% | [3]; at 50.0 µM 83.5% | [4]; [18] 99% | [4]; at 50.0 µM 74.6% | [13]; [18] 99% | [13]; at 50.0 µM 80.4%
